Screens as filed in PubChem BioAssay.
HT1080NT lethal – kills 2HG-producing HT-1080-NT fibrosarcoma cells; HT-1080-NT fibrosarcoma viability, CellTiter-Glo ATP luminescence, 48 h; Potency, µM (series often up to 46.1 µM), usual class: cytotoxic; actives 1.6% (n = 360,000);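 note: NT is the 2HG producing partner of a matched IDH1 knockdown line; nearly all actives have a fitted effect of over 55% in size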
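Viability by CellTiter-Glo luminescence after 48 h compound exposure at 37C of HT-1080-NT cells (750/well, RPMI, 5% FBS). % activity scaled between DMSO wells and medium-only wells, then curve-fitted and categorized by curve class.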
TGFb SMAD3 inh – blocks TGF-b signaling; actives 1.2% (n = 410,000); Potency, µM (highest dose often 46.1 µM), hits mostly inhibitors; HepG2 CAGA-GFP TGF-b/SMAD3 reporter, GFP fluorescence, 18 h; TGF-beta stimulated, 500 pg/mL final; note: nearly all actives have a fitted effect of over 65% in size
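HEPG2 CAGA-GFP cells (1000/well, DMEM with 1% FBS) were pre-incubated 2 h at 37 degrees C, given compound by pin tool, then stimulated with TGF-beta at 500 pg/mL final for 18 h before per-cell GFP fluorescence imaging.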
S2 tox – viability counter-screen for ATXN expression inhibitors; AID 651635; S2 cells (HEK-293 line with an ATXN2-luciferase reporter) viability, CellTiter-Fluor protease fluorescence, 24 h; Potency, µM (titrated, usually from 56.7 µM), hits mostly cytotoxic; actives 0.49% (n = 400,000); note: nearly all actives have a fitted effect of over 40% in size
HepG2 tox – counter-screen for TGF-b inhibitors: cytotoxicity in HepG2 cells | HepG2 CAGA-GFP viability, ATP luminescence, 18 h | Potency, µM (series often up to 46.1 µM), usual class: cytotoxic | actives 0.76% (n = 410,000)
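CellTiter-Glo luminescence gave cytotoxicity after 18 hours at 37 degrees C. The cells were HepG2 CAGA-GFP in 1% FBS DMEM, stimulated with 500 pg/mL TGF-beta after compound addition. %Activity was normalised to no-cell wells (complete cell-killing) and DMSO (no toxicity), and curves were fitted and classified.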
ATXN2 expr inh – ATXN2 expression inhibition. HEK-293 ATXN2-luciferase reporter, luminescence, 24 h. Potency, µM (titrated, usually from 57 µM), hits mostly inhibitors. actives 0.72% (n = 360,000). AID 1745845; note: nearly all actives have a fitted effect of over 55% in size
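qHTS (up to 57 uM final) was run with 24 h compound exposure of reporter cells at 37 °C. Each well was multiplexed: SteadyGlo luminescence measured ATXN2-luciferase expression after a fluorogenic Gly-Phe-AFC viability readout (25 uM final).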
HT1080 IDH1KD tx – HT-1080 IDH1 knockdown cell toxicity (counter line) | HT-1080 IDH1 knockdown viability, ATP luminescence, 48 h | Potency, µM (top dose mostly 46.1 µM), actives largely listed as cytotoxic | actives 2% (n = 360,000) | AID 686971
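In this qHTS, HT-1080 cells depleted of IDH1 are exposed for 48 h at 37 °C to compound titrations. Toxicity is scored from CellTiter-Glo luminescence, with DMSO as full viability and medium alone as none.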
Of the large screens only hits and unclear results are named; the others gave an inactive call; ! = not active in a repeat. Rows were chosen to be rich in hits. Some 3.9% of all compounds tested hit in one or more screens of this group. Calls come from the whole dose curve; as a rule, active = well fitted curve in the direction sought with a large enough effect; inconclusive = small, poorly fitted or top-dose-only effect, or another doubt; inactive = no such curve, though single readings can be large; an effect the other way counts as inactive or inconclusive.

CCOc1ccccc1C(=O)Nc1ccc2nc(N3CCN(c4ncccn4)CC3)cc(C)c2c1	HT1080NT lethal inconclusive, S2 tox inconclusive, ATXN2 expr inh 14µM, HT1080 IDH1KD tx inconclusive
OC(c1ccc(Cl)cc1)c1ncc(-c2ccc(Oc3ccccc3)cc2)[nH]1 (stereo not given)	HT1080NT lethal 23µM, TGFb SMAD3 inh inconclusive, S2 tox inconclusive, ATXN2 expr inh inconclusive, HT1080 IDH1KD tx 23µM
COc1ccccc1N1CCN(c2ncnc3onc(C)c23)CC1	none (no result: HT1080NT lethal, HT1080 IDH1KD tx)
COc1ccc(NC(=O)Cn2c(C)c3cnn(-c4ccccc4)c(=O)c3c2C)c(OC)c1	TGFb SMAD3 inh inconclusive (no result: HT1080NT lethal, HT1080 IDH1KD tx)
C=CCn1cc(C(=O)NCCOC)c(=O)c2cc(S(=O)(=O)N3CCCCCC3)ccc21	TGFb SMAD3 inh inconclusive, HepG2 tox 10µM (no result: ATXN2 expr inh)
CC(=O)ON(C(C)=O)c1ccc(/C=C2/C=Cc3ccccc32)cc1	none (no result: HT1080NT lethal, S2 tox, ATXN2 expr inh, HT1080 IDH1KD tx)
OC(c1cccc(Cl)c1)c1ncc(-c2ccc3ccccc3c2)[nH]1 (stereo not given)	TGFb SMAD3 inh inconclusive, HT1080 IDH1KD tx inconclusive
Cn1cnc(Sc2ncnc3nc[nH]c23)c1[N+](=O)[O-]	HT1080NT lethal inconclusive, S2 tox inconclusive, HT1080 IDH1KD tx 18.4µM (no result: ATXN2 expr inh)
OC(c1ccccc1)c1ncc(-c2ccc(Oc3ccccc3)cc2)[nH]1 (stereo not given)	HT1080NT lethal inconclusive, TGFb SMAD3 inh inconclusive
O=C(NCCc1ccccc1)C(c1cccs1)N(C(=O)CCl)c1ccc(Cl)cc1 (stereo not given)	HT1080NT lethal 3.7µM, TGFb SMAD3 inh 11µM, S2 tox 5µM, HepG2 tox 10µM, ATXN2 expr inh 4.5µM, HT1080 IDH1KD tx 1.6µM
OC(c1cc(F)cc(Cl)c1)c1ncc(-c2ccc3ccccc3c2)[nH]1 (stereo not given)	HT1080NT lethal inconclusive, TGFb SMAD3 inh 18µM, S2 tox inconclusive, HT1080 IDH1KD tx inconclusive
CCCCc1nn2c(=O)cc(COC(=O)c3ccc(NC(=O)C4CCCCC4)cc3)nc2s1	none (no result: HT1080NT lethal, S2 tox, ATXN2 expr inh, HT1080 IDH1KD tx)
CCN(CC)c1ccc(/C=N/Nc2nc3ccccc3[nH]2)c(O)c1	HT1080NT lethal 8.2µM, TGFb SMAD3 inh 15.8µM, S2 tox 5.01µM, ATXN2 expr inh inconclusive, HT1080 IDH1KD tx 6.51µM
CN(C)c1ccc(/C=C/c2nc3ccccc3s2)cc1	HT1080NT lethal inconclusive, TGFb SMAD3 inh 13µM!, ATXN2 expr inh inconclusive, HT1080 IDH1KD tx inconclusive (no result: S2 tox)
COc1ccccc1-c1nc(-c2ccccc2)nc(N2CCN(C)CC2)c1C#N	HT1080NT lethal 16µM, HT1080 IDH1KD tx 21µM
CCc1cccc(-n2c(C)nc3c(cnn3-c3ccc(C)c(C)c3)c2=O)c1	TGFb SMAD3 inh inconclusive (no result: HT1080NT lethal, HT1080 IDH1KD tx)
O=C(CCl)Nc1cc(SCC(O)CO)cc([N+](=O)[O-])c1 (stereo not given)	HT1080NT lethal 1.8µM, TGFb SMAD3 inh 2.8µM, S2 tox 8.9µM, ATXN2 expr inh 4µM, HT1080 IDH1KD tx 1.6µM
O=C1CC(c2nc3ccccc3n2CCC2CCCCC2)CN1c1ccccc1Cl (stereo not given)	none (no result: HT1080NT lethal, HT1080 IDH1KD tx)
CC(/C=N/NC(=O)c1nnn(-c2nonc2N)c1CN(C)C)=C\c1ccco1	none
CCC(=O)N1c2ccccc2CC1C(=O)NCCCN1CCN(c2ccc(F)cc2)CC1 (stereo not given)	S2 tox inconclusive (no result: HT1080NT lethal, HT1080 IDH1KD tx)
COc1cnc(-c2ccccn2)nc1Sc1ccccc1	HT1080NT lethal inconclusive
CCOc1cccc2sc(N(CCN(C)C)C(=O)c3cc4ccccc4cc3OC)nc12	HT1080NT lethal inconclusive, TGFb SMAD3 inh inconclusive, S2 tox inconclusive, ATXN2 expr inh 20µM, HT1080 IDH1KD tx 20.6µM
CCn1nc(C)cc1C(=O)Sc1ccc(C)cc1	none
Cc1ccc(C)c(N2CCN(C(=O)C3CCCN(S(=O)(=O)c4ccc5c(c4)oc(=O)n5C)C3)CC2)c1 (stereo not given)	S2 tox inconclusive (no result: HT1080NT lethal, HT1080 IDH1KD tx)
COc1cccc(/C=N/Nc2nnc(C)n2N)c1O	HT1080NT lethal inconclusive, TGFb SMAD3 inh 7.9µM, HT1080 IDH1KD tx 21µM
